High-throughput results (PubChem BioAssay)
Pf Dd2 inh: inhibitors of Plasmodium falciparum Dd2 growth; P. falciparum Dd2 growth, SYBR Green, 72 h; Potency, µM (doses to about 28.9 µM), without a hit: at the top dose activity, negative = inhibition, hits mostly inhibitors; hit rate 4.3% among 120,000; AID 1347417; active = well fitted inhibition curve with a large enough effect;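 note: plate controls were DMSO vehicle for no effect and reference drug for full effect; nearly all actives have a fitted effect of over 65% in size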
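Readout: SYBR Green fluorescence, 485 nm excitation, 535 nm emission, after ~16 h lysis at 37C. Before that, Dd2-infected red cells (2.5% hematocrit) grew 72 h with compound, 29 uM top final concentration.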
Starred values were filed as active, the others as inactive; i = inactive; [ ] = remark or other dose. The sample as a whole holds a higher share of hits than the screen did. Potency is the fitted concentration of half-maximal effect.

SMILES | Pf Dd2 inh
CC(C)COc1ccc(C2=NC(c3ccncc3)=Nc3ccc(F)cc3N2)cc1 | -2.4%
CCOC(=O)c1cnc2ccc(OCC)cc2c1NCCc1ccc(OC)c(OC)c1 | 4.47µM*
CCc1noc(-c2ccn3c(CNC(=O)c4cc(Cl)ccc4F)nnc3c2)n1 | -4.0%
O=C1CCCCC(CNC(=O)c2ccccn2)N1 (stereo not given) | 12.7%
CCn1nccc1C(=O)N1CCCC(COc2ccccc2C(=O)NC(C)C)C1 (stereo not given) | -0.7%
COc1ccc(C(=O)NC[C@H]2O[C@@H](CO)[C@@H](O)[C@H]2N2CCc3ccccc3C2)cc1 | -24.5%
CCNC(=O)Nc1ccc(OCC(=O)N2CCN(c3cccc(OC)c3)CC2)nc1 | -0.2%
COC(=O)CNC(=O)C1CN(S(=O)(=O)c2cccnc2)CC12CCCCC2 (stereo not given) | -1.6%
COC[C@@H]1[C@H](C(=O)N2CCN(c3ccc(F)cc3)CC2)CCC(=O)N1C | 6.5%
CCc1ccc(C(=O)N2CCC(Cc3nc(-c4ccc(F)cc4)no3)CC2)cc1 | i
Cc1ccc(CN2C(=O)c3ccccc3Sc3ccc(C(=O)N4CCC5(CC4)OCCO5)cc32)cc1 | 8.91µM*
CCc1cc(N(C)Cc2ccc(OC)c(OC)c2)n2nccc2n1 | -4.4%
Cc1cc(C)cc(OCC(=O)NCC(c2ccc(Cl)cc2)N2CCCCC2)c1 (stereo not given) | 11.2µM*
COC[C@@H]1CN(C(=O)c2ccc(C(C)(C)C)cc2)C[C@H]1c1nc(C)no1 | -17.4%
Cc1n[nH]c(C)c1CNC(=O)CCC[C@@H]1[C@H]2CCCN3CCC[C@@H](CN1Cc1ccccc1)[C@@H]23 | -12.4%
CO[C@H]1[C@H](NC(=O)c2ccc(F)cc2)c2ccccc2C12CCNCC2 | 8.3%
Cc1nc(N2CCOCC2)c2c(C(=O)N3CCN(c4ccccc4)CC3)c(C)oc2n1 | 32.4%
COc1ccc(C2Cn3nnc(-c4noc(CCc5ccccc5)n4)c3CO2)cc1 (stereo not given) | i
Cc1ccccc1S(=O)(=O)N1CCn2c(nn(CC3CC3)c2=O)C1 | -8.7%
O=C1NCCCCCCN(C(=O)NC2CCCCC2)[C@H]2CCCC[C@@H]12 | i
CCOCC(=O)Nc1ccc2ncnc(N3CCCCC3)c2c1 | -9.4%
O=c1c2ccccc2nc(/C=C/c2cccc3ccccc23)n1-c1ccccc1Cl | -4.0%
COC(=O)[C@@H]1Cc2c([nH]c3ccccc23)[C@H]2C[C@@H](NCCc3cnc[nH]3)C[C@@H](c3cccc(Cl)c3)N21 | i
Cc1noc(C)c1CN1CCCC(COc2ccccc2C(=O)N2CCC(C)CC2)C1 (stereo not given) | -3.4%
CC(=O)N1CCC2(C1)C(=O)N(CCc1ccccc1)c1ccccc12 (stereo not given) | -22.3%
SMILES | Pf Dd2 inh
CCOc1ccccc1C1NC(=O)N(CC(=O)NCc2cccc(OC)c2)C2=C1C(=O)OC2 (stereo not given) | i
O=C(NCCn1ccnc1-c1cc2n(n1)CCNC2)c1ccncc1 | 15.1%
O=C(N[C@@H]1CN(C(=O)NC2CCCCC2)CCC[C@H]1O)c1ccc(OCCN2CCOCC2)cc1 | -24.9%
O[C@H]1[C@H](NCc2ccco2)[C@H]2CO[C@H](O2)[C@@H]1N1CCCCC1 | 30.0%[44.1 µM]
CC(C)(C)CC(=O)N1CCC(N2CCCC(C(=O)NCc3ccccc3)C2)CC1 (stereo not given) | -29.4%
COc1ccc(C(=O)N[C@@H]2C=C[C@@H](c3c(C)nn(-c4ccccc4)c3C)C2)cc1 | -23.6%[44.1 µM]
CCCN(C(=O)C(=O)Nc1ccc2nc3n(c(=O)c2c1)CCCCC3)c1ccc(OCC)cc1 | -16.3%
Cc1cccc(C(=O)N2CC(c3noc(C4CCCN4CC4CC4)n3)C2)c1 (stereo not given) | -5.9%
CS(=O)(=O)N1CCCN(Cc2ccccn2)CCNC(=O)CC1c1ccccc1 (stereo not given) | -5.1%
CCCNC(=O)N1CCOC[C@H](Oc2ccc(OC)cc2)C1 | -16.9%[44.1 µM]
Cc1ccc(NC(=O)Cn2cccc2-c2nc(-c3ccc4c(c3)OCO4)no2)cc1C | 166.2%
CCCn1cc(-c2ccncc2)cc1C(=O)NCc1ccc(OC)cc1 | i
O=C(NCc1ccccc1)C1CCN(c2ncnc3c2nc2n3CCCCC2)CC1 | 22.1%
COCC(=O)N1CCC(N2C(=O)C3(CCCCC3)C2c2ccccc2)CC1 (stereo not given) | -29.5%
COCCO[C@H]1C(=O)N(C2CCN(C(=O)NC3CCCCC3)CC2)[C@H]1c1ccncc1 | -9.5%
Cc1ccccc1Cn1cc(-c2ccncc2)cc1C(=O)N1CCN(c2ccccc2)CC1 | 3.55µM*
O=C(Nc1ccc(F)cc1)C1CC(=O)N(c2n[nH]c3cc(Br)ccc23)C1 (stereo not given) | -0.5%
O=C1Nc2cc(Cl)ccc2C(=O)N2CCN(C(=O)c3ccccc3)C[C@H]12 | -20.2%[44.1 µM]
CC1=NOC2(CCN(Cc3ccccn3)CC2)C1 | i
COc1ccc(C(=O)NC2CCN(c3cc(-c4ccccc4)[nH]n3)C2)c(C)c1 (stereo not given) | i
O=C(CCC1CCN(S(=O)(=O)c2ccc(F)cc2)CC1)N1CCc2ccccc2C1 | -15.4%
CCCCN(CC)CCCNC(=O)c1cn(CC)c2ccc(S(=O)(=O)N3CCc4ccccc4C3)cc2c1=O | 10µM*
NCc1ccccc1-c1cnc2ccccc2c1 | 10µM*
O=C1CCN(C(=O)C2COc3ccccc3O2)CCCOCCN1 (stereo not given) | i
Cc1ccc(C(=O)N2CCCCCCNC(=O)[C@@H]3C[C@@H](c4nc(C(C)C)no4)C[C@@H]32)s1 | -12.9%
SMILES | Pf Dd2 inh
CC(C)c1ccc(S(=O)(=O)N2CCC(CC(=O)NCc3ccccc3)C2)cc1 (stereo not given) | i
O=C(CC1(O)C(=O)N(CCc2ccccc2)c2ccc(Br)cc21)c1ccccc1O (stereo not given) | 10µM*
O=C1C(N2CCN(S(=O)(=O)Cc3ccc(Cl)cc3)CC2)CCN1Cc1cccnc1 (stereo not given) | -4.9%
COc1ccc(C(=O)NCc2nnc3ccc(-c4ccc(C)c(C)c4)nn23)cc1F | -15.7%
COC(=O)CCC(=O)N1CCCC(N2CCN(c3cccc(Cl)c3)CC2)C1 (stereo not given) | i
Cc1noc(C)c1-c1cc(-c2ccccc2F)cn2cncc12 | 7.08µM*
CCN1CC(C(=O)NCc2noc(Cc3ccccc3)n2)CCC1=O (stereo not given) | -15.5%
CN(c1ccccc1)c1cc(=O)c2ccnc(N3CCN(c4ccccn4)CC3)c2o1 | 12.6µM*
Cc1ccc(C(=O)N2CCc3sc(C(=O)NCc4ccc(F)cc4F)cc3C2)cc1 | -14.3%
O=C(Nc1ccc2oc(-c3ccccc3)nc2c1)c1ccc2ccccc2c1 | 17.6%
COCCNC(=O)C1COC2(CCN(C(=O)c3ccc(OC)cc3)CC2)N1C(=O)c1ccccc1C (stereo not given) | -11.0%
CO[C@H]1[C@H](NC(=O)CCOc2ccccc2)c2ccccc2C12CCNCC2 | -8.5%
CCCc1ncncc1C(=O)N1C[C@@H](C)[C@](O)(C2CC2)C1 | -1.0%
CC(C)NC(=O)[C@@H]1C[C@H](N)CN1S(=O)(=O)c1ccc2c(c1)OCCN2C | -20.0%
COc1cc(NC(=O)CN2C(=O)c3ccccc3Sc3ccc(C(=O)N4CCCC4)cc32)cc(OC)c1 | 7.94µM*
O=C(N[C@@H]1CN(Cc2ccccn2)CCC[C@H]1O)c1ccc(OCc2ccccc2)cc1 | 2.51µM*
Cc1ccc(N2CC(C(=O)Nc3ccc(Cl)cc3Cl)CC2=O)cc1 (stereo not given) | 36.7%
Cc1cnc(CC2CCN(S(=O)(=O)c3ccccc3)C2)n1C(C)C (stereo not given) | 3.16µM*
